{"source": "PubChem BioAssay AID662", "about": "(National Center for Advancing Translational Sciences (NCATS), 2007)", "note": "In all, about 71,000 compounds went through this assay and about 1,800 (2.5%) were called active. Another 26% or so got no clear call; they are omitted. The call rests on the fitted dose curve; in most records, active means well fitted activation curve with a large enough effect in the signal ratio, with a control signal flat (not every such curve was filed as active); inconclusive means small, poorly fitted or top-dose-only effect, or effect the other way, or a change in a side signal; inactive means flat fitted curve, though single readings scatter; the % refers to the signal ratio. Only a selection was taken, and actives are over-represented in it overall. Potency means the concentration at half of the fitted maximal effect.", "data": [{"test": "Cell signaling CRE-BLA (Fsk stim); on activity change, negative = inhibition: % of control where 0% means no effect", "settings": "CHO CRE-bla reporter (cAMP response element driving beta-lactamase), forskolin EC10, beta-lactamase ratio; series mostly up to 38.2 µM; activity change, negative = inhibition: at the top concentration", "from_the_text": "NIH Molecular Libraries Screening Centers Network [MLSCN]\nNIH Chemical Genomics Center [NCGC]\nAssay Provider: Marshall W. Nirenberg, U.S. National heart lung & blood institute\nMemories persist for different lengths of time, from seconds or minutes to a lifetime. There are two kinds of memory: short-term memory (STM) and long-term memory (LTM). STM lasts for minutes to hours, which maybe mediated by modifications of molecules involved in synaptic functions. LTM lasts for days or longer, and may be due to the formation of new synapses or restructuring of existing synapses. LTM, but not STM, requires gene transcription and synthesis of proteins. CREB (cyclic-AMP Responsive Element Binding Protein) is one of the candidates plays an important role for enhancement of some types of LTM. CREB, a family of transcription factors, regulates the transcription of genes containing cAMP Responsive Elements (CRE). CRE is a nucleotide sequence often found in the promoter regions of genes that are binding sites for CREB.\nUsing a beta-lactamase reporter-gene under control of cAMP responsive element, a cell-based assay [CellSensor(TM) CRE-bla CHO developed by Invitrogen Corp.] was used to measure forskolin-induced signaling. Library compounds were measured for their ability to modulate positively or negatively the action of EC10 NKH 477, a water soluble forskolin, on reporter gene activity. Compounds were screened in a titration series in 1536-well format. Positive and negative modulators were identified based on the AC50 values derived from the screening data.\nNCGC Assay Protocol Summary\n2000 cells/5uL in Opti-MEM medium containing 0.5% dialyzed FBS, 0.1 mM NEAA, 1 mM sodium pyruvate and 10 mM HEPES was dispensed into 1536-well plates and cells were cultured at 37 degrees Celsius overnight. […] And then the plates were incubated at 37 degrees Celsius for 3 hours. 1 uL of CCF4-dye mixture was added to each well. After incubated at room temperature for 2 hours the plates were measured on an EnVision plate reader at Excitation 405nm, Emission1=460nm and Emission 2=530nm. The %Activity was determined from the ratio of 460nm/530nm.\nKeywords: NIH Roadmap, MLSCN, MLSMR, qHTS, NCGC, CRE, beta-lactamase reporter-gene assay.", "values": [{"smiles": "O=C(c1cc(S(=O)(=O)N2CCOCC2)ccc1F)N1CCC2(CC1)OCCO2", "activity change, negative = inhibition": "-0.495% (inactive)"}, {"smiles": "CCC(=NCCCO)c1c(O)n(-c2ccc(OC)cc2)c(=O)[nH]c1=O", "activity change, negative = inhibition": "6.61% (inactive)"}, {"smiles": "Cc1cc(-c2ccc(N)c(C)c2)ccc1N", "activity change, negative = inhibition": "2.87% (inactive)"}, {"smiles": "N[C@H](Cc1o[nH]c(=O)c1Cl)C(=O)O", "activity change, negative = inhibition": "-13.5% (inactive)"}, {"smiles": "C[C@@]1([C@@H](NP(=O)(c2ccccc2)c2ccccc2)c2ccccc2)C[C@H]1CCO", "activity change, negative = inhibition": "-6.41% (inactive)"}, {"smiles": "O=C(c1cc2nc(-c3ccccc3)cc(-c3ccccc3)n2n1)N1CCC2(CC1)OCCO2", "Potency": "2.51 µM (active)"}, {"smiles": "ClC(Cl)=C(Cl)C(Cl)=C(Cl)Cl", "activity change, negative = inhibition": "-6.71% (inactive)"}, {"smiles": "CCCCCCN=C(CC)c1c(O)n(CCCC)c(=O)[nH]c1=O", "Potency": "10 µM (active)"}, {"smiles": "COc1ccc(S(=O)(=O)NCc2ccc(C(=O)N3CCC4(CC3)OCCO4)cc2)cc1", "activity change, negative = inhibition": "-18% (inactive)"}, {"smiles": "ClC(Cl)(Cl)c1ccccc1", "Potency": "inactive"}]}]}
